According to PubChem BioAssay:
Active and inactive are the calls of the source.

Assays:
[1] = binders of probe aFSTL3 on microarray, primary screen, stem cell growth factor project, biochemical, small-molecule microarray, fluorescence 635/667 (AID 1064); conditions: higher = more signal;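 note: measures binding of the biotinylated anti-FSTL3 antibody to printed compounds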
[2] = binders from COS7 lysate, DM2A8 probe, primary screen, torsin A project, cell lysate, small-molecule microarray, fluorescence 635/667 (AID 1065); conditions: higher = more signal, COS7 lysate expressing mutant human TOR1A
[3] = binders of probe aFGF2 on microarray, primary screen, stem cell growth factor project, biochemical, small-molecule microarray, fluorescence 635/667 (AID 1067); conditions: higher = more signal;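 note: measures binding of biotinylated aFGF2 protein to printed compounds on slides; z-score merges feature fluorescence and signal-to-noise across triplicate slides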
[4] = binders of probe aFGF10 on microarray, primary screen, stem cell growth factor project, biochemical, small-molecule microarray, fluorescence 635/667 (AID 1071); conditions: higher = more signal;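 note: score merges 667 nm spot intensity and signal to noise from triplicate slides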
[5] = target: Neurogenic locus notch homolog protein 2 (Homo sapiens) (UniProt Q04721); test: Notch2 binders on small-molecule microarrays, primary screen, biochemical, small-molecule microarray, 635 nm fluorescence, stem cell growth factors (AID 1073); conditions: Notch2 binding, higher = more signal
[6] = target: Pro-neuregulin-1, membrane-bound isoform (Homo sapiens) (UniProt Q02297); test: NRG1 binders on small-molecule microarrays, primary screen, psychiatric disease protein project, biochemical, small-molecule microarray, fluorescence 635/667 (AID 1075); conditions: NRG1 binding, 635 nm fluorescence, higher = more signal;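 note: score combines 667 nm spot fluorescence with signal to noise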
[7] = test system: Neuregulin-1 EGF-like domain; test: binders of neuregulin-1 EGF-like domain, primary screen, biochemical, small-molecule microarray, 635 nm fluorescence (AID 1081); conditions: small-molecule microarray binding, higher = more signal;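 note: binding of the protein to compounds printed on small-molecule microarray slides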
[8] = FRG1 promoter luciferase signal modulators, primary screen, FRG1 inhibition for FSHD, cell-based, C2C12 myotubes, firefly/Renilla luciferase, luminescence (AID 1084); conditions: higher = more signal, called active from +8 up or from −8 down
[9] = binders of probe aFST on microarray, primary screen, stem cell growth factor project, biochemical, small-molecule microarray, fluorescence 635/667 (AID 1086); conditions: higher = more signal;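 note: score merges 667 nm fluorescence with signal-to-noise of each printed compound spot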
[10] = binders of probe aHhip on microarray, primary screen, stem cell growth factor project, biochemical, small-molecule microarray, fluorescence 635/667 (AID 1087); conditions: higher = more signal;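 note: score merges spot fluorescence at 667nm with spot signal to noise ratio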
[11] = test system: PRMT1 (protein arginine N-methyltransferase 1); test: PRMT1 binders on small-molecule microarrays, primary screen, biochemical, small-molecule microarray, 635 nm fluorescence (AID 1088); conditions: small-molecule microarray binding, higher = more signal;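 note: binding of Prmt1 protein to compounds spotted on small-molecule microarray slides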
[12] = yeast growth modulation, basal conditions, primary screen, YJM789 clinical isolate, OD600, 24 h (AID 1089);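 note: growth of clinical yeast isolate S. cerevisiae YJM 789 seeded 1000 cells per well; test concentration not given here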; conditions: S. cerevisiae YJM789 growth, higher = more signal, called active from +8 up or from −8 down
[13] = fission yeast growth modulation, primary screen, strain 972, OD600, 24 h, no modulator (AID 1090);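 note: basal condition with compound alone and no growth modifier present; test concentration not given here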; conditions: S. pombe 972 growth, higher = more signal, called active from +8 up or from −8 down
[14] = S. cerevisiae growth modulation with rapamycin, primary screen, strain BY4716, OD600, 96 h (AID 1091); conditions: higher = more signal, called active from +8 up or from −8 down; note: test concentration not given here
[15] = target: Torsin-1A-interacting protein 2 (Homo sapiens) (UniProt Q8NFQ8); test: LULL1 binders on small-molecule microarray, primary screen, cell lysate, human LULL1 lysate, 635/667 nm fluorescence (AID 1092); conditions: hLULL1 lysate binding, 635 nm fluorescence, higher = more signal;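 note: probe is lysate of COS7 cells overexpressing human LULL1; score merges per-feature 667 nm fluorescence with signal-to-noise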
[16] = E. coli growth modulation, two-sided OD650, primary screen, E. coli filamentation project, strain DRC41, 24 h (AID 1093); conditions: OD650, 24 h, higher = more signal, called active from +8 up or from −8 down;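 note: MC1000 strain lacking acrAB efflux and sulA so SOS filamentation is blocked; test concentration not given here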
[17] = small-molecule microarray binders of probe aLefty2, primary screen, biochemical, biotinylated probe, 635/667 nm fluorescence (AID 1094); conditions: higher = more signal;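 note: score merges spot fluorescence near 667 nm with spot signal-to-noise ratio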
[18] = test system: Noggin (protein binding on small-molecule microarray); test: Noggin binders on small-molecule microarray, primary screen, biochemical, 635/667 nm fluorescence (AID 1095); conditions: 635 nm fluorescence, higher = more signal;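 note: score merges 667 nm feature fluorescence with signal to noise over triplicate slides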
[19] = target: Neurogenic locus notch homolog protein 3 (Homo sapiens) (UniProt Q9UM47); test: NOTCH3 binders on small-molecule microarray, primary screen, biochemical, 635/667 nm fluorescence (AID 1096); conditions: NOTCH3 binding, 635 nm fluorescence, higher = more signal
[20] = small-molecule microarray binders of probe aEGFR, primary screen, biochemical, biotinylated probe, 635/667 nm fluorescence (AID 1097); conditions: higher = more signal;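 note: probe is a biotinylated anti-EGFR antibody binding compounds printed on slides; score combines fluorescence near 667 nm and signal to noise of each spot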

Neurogenic locus notch homolog protein 2 (Homo sapiens), sequence (Q04721 whole entry, looked up, canonical isoform): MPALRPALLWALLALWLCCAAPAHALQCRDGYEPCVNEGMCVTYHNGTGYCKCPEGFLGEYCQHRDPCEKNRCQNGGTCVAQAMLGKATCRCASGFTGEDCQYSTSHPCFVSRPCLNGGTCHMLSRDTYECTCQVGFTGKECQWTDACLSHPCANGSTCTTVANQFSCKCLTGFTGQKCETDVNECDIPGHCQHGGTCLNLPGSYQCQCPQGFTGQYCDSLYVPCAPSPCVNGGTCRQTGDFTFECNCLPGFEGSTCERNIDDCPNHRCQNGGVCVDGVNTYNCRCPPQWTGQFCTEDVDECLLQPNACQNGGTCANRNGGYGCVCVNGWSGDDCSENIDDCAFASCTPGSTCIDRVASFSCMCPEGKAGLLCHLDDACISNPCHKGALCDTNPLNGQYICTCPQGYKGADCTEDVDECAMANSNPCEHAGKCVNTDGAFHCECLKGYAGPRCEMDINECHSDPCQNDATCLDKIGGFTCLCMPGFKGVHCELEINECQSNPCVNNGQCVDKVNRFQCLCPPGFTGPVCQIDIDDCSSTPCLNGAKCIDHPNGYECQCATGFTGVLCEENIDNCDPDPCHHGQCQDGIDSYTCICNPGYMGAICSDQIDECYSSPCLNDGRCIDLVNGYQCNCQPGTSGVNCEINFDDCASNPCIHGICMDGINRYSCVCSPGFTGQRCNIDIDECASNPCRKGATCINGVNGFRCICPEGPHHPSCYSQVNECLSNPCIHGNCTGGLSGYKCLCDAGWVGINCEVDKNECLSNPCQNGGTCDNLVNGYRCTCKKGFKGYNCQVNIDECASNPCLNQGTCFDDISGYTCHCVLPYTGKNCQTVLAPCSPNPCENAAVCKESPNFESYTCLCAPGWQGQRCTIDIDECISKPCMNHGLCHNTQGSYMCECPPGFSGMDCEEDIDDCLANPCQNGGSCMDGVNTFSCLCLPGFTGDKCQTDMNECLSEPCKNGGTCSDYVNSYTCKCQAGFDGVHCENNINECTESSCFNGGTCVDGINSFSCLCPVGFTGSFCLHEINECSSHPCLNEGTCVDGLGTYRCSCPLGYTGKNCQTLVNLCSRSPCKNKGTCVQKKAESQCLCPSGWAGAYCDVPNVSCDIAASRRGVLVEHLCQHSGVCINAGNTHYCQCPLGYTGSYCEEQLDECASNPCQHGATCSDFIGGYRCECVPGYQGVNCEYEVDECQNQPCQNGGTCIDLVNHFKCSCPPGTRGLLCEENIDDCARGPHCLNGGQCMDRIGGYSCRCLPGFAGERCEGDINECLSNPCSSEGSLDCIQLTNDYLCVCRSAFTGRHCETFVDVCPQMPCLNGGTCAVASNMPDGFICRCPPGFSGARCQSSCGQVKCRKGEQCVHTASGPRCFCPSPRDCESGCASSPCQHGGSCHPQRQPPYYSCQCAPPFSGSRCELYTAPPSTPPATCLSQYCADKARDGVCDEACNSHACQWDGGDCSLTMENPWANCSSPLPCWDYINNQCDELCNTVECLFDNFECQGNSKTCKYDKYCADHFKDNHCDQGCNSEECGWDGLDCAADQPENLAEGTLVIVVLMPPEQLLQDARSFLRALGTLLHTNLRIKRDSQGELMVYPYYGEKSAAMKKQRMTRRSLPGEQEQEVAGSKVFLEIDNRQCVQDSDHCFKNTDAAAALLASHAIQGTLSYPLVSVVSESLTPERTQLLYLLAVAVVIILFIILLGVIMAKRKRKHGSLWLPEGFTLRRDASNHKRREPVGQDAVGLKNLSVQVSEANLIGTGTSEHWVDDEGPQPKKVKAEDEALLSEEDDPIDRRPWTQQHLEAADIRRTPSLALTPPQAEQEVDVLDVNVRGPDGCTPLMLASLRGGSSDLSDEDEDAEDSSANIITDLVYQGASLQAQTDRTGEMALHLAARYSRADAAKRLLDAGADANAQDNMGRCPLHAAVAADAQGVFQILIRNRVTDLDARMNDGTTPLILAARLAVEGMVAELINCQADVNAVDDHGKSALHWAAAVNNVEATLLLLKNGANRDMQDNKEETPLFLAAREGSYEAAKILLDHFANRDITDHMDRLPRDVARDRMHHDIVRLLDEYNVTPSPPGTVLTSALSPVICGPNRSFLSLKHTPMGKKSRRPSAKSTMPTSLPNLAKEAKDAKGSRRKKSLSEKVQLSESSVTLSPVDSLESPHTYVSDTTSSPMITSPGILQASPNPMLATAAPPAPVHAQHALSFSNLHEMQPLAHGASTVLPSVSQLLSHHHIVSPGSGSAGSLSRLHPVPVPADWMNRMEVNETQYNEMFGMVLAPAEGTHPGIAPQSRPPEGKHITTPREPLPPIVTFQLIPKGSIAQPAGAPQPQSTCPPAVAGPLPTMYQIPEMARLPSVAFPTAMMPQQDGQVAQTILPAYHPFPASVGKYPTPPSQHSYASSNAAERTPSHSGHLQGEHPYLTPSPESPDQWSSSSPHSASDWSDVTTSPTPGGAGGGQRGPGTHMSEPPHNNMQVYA
Neurogenic locus notch homolog protein 3 (Homo sapiens), sequence (Q9UM47 whole entry, looked up): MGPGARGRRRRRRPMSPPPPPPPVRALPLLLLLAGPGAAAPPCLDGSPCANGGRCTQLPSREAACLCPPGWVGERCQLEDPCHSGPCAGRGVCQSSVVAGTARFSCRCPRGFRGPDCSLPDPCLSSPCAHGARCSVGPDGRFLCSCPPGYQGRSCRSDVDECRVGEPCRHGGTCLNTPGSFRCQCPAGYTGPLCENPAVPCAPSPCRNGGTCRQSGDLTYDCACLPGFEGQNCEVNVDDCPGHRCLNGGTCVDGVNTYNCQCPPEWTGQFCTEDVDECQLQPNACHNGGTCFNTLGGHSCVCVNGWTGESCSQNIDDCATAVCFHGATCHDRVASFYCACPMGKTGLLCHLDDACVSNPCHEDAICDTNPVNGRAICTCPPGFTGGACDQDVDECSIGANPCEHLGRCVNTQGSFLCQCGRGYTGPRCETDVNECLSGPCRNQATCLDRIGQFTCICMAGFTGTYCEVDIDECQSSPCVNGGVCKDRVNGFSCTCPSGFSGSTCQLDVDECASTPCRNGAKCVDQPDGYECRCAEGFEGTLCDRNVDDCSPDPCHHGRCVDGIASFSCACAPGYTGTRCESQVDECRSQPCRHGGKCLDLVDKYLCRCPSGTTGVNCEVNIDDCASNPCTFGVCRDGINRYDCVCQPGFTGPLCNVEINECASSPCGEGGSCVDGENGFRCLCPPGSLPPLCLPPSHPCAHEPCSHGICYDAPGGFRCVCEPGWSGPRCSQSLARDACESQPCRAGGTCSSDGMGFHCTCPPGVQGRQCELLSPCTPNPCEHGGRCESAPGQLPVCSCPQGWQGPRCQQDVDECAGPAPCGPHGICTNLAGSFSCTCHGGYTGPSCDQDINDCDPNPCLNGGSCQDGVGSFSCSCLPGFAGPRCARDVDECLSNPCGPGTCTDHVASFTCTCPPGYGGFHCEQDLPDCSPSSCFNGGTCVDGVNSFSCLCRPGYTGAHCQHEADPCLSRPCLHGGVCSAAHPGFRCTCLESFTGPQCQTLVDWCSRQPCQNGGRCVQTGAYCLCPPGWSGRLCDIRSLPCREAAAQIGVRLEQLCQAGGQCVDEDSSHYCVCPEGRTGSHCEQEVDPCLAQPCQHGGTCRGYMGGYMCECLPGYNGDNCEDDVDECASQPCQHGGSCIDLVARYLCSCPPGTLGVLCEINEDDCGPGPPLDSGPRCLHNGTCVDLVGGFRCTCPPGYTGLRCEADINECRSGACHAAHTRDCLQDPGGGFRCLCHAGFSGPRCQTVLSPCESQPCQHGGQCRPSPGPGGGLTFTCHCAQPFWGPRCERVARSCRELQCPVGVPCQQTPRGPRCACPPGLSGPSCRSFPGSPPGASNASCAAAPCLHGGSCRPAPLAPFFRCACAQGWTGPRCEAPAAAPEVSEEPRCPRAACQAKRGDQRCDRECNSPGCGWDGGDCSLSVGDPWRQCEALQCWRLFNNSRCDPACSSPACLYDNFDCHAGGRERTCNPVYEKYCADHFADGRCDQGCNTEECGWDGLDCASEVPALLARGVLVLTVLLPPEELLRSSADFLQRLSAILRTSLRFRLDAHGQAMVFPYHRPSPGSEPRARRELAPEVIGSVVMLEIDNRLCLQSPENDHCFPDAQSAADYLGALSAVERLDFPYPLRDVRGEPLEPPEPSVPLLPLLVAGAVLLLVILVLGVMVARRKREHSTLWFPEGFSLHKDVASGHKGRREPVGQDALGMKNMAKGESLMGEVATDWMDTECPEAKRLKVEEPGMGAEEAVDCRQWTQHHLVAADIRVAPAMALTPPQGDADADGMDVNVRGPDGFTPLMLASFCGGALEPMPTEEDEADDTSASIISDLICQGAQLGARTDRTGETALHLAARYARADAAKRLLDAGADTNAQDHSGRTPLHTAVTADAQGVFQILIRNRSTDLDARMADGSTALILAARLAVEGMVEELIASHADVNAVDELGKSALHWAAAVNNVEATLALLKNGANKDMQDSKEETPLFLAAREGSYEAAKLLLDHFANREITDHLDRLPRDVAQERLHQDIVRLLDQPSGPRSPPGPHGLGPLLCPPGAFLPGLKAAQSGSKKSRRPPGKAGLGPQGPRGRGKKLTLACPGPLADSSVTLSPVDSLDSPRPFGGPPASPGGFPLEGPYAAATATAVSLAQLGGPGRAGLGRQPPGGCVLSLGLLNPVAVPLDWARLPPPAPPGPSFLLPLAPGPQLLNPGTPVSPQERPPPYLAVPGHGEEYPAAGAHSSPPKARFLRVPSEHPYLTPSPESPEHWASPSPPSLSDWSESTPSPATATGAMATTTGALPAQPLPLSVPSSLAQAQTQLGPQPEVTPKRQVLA

Row | SMILES | composite z-score [1] | composite z-score [2] | composite z-score [3] | composite z-score [4] | composite z-score [5] | composite z-score [6] | composite z-score [7] | z-score [8] | composite z-score [9] | composite z-score [10] | composite z-score [11] | z-score [12] | z-score [13] | z-score [14] | composite z-score [15] | z-score [16] | composite z-score [17] | composite z-score [18] | composite z-score [19] | composite z-score [20]
1 | CCCCC[C@H]1OC[C@@]23C=C(Br)[C@@H](CC12)[C@@]1(CO1)C3=O (stereo not given in full) | -0.41 | 0.878 | -0.2 | -0.112 | -0.308 | -0.556 | -0.497 | 0.201 (inactive) | -0.252 | -0.132 | 0.915 | -1.01 (inactive) | -6.44 (inactive) | -0.76 (inactive) | 0.24 | -0.971 (inactive) | -0.231 | 0.483 | 0.0322 | -0.122
2 | CC(C)c1ccc(NN2C(C(O)c3ccc(C#N)cc3)C=CC3C(=O)N(c4ccccc4)C(=O)C32)cc1 (stereo not given) | 0.546 | 0.0853 | 0.105 | 1.15 | 1.72 | 1.87 | 1 | -2.97 (inactive) | 1.8 | -0.0704 | 1.54 | 0.902 (inactive) | 0.608 (inactive) | 0.44 (inactive) | 3.36 | -1.27 (inactive) | 0.286 | -0.144 | 1.07 | 0.16
3 | C=CC[C@]1(C(=O)N2CCOCC2)COC(c2ccc(OCCCO)cc2)=N1 | 0.0944 | 1.47 | 0.075 | -0.151 | 0.0759 | 1.52 | 1.39 | 0.683 (inactive) | 0.219 | -0.249 | 1.55 | -0.544 (inactive) | -0.243 (inactive) | -1.28 (inactive) | 4.02 | 0.0927 (inactive) | 0.0386 | 0.78 | 1.09 | -0.0828
4 | CC(C)C[C@@H]1NC(=O)[C@@H]2C[C@H](C(=O)NCCCCCCN)[C@H](c3cccc(OCCO)c3)N2C1=O | 0.0713 | -0.262 | 0.107 | 0.655 | 0.928 | 1.98 | 1.44 | 1.32 (inactive) | 0.819 | -0.121 | 1.53 | -0.148 (inactive) | -0.114 (inactive) | -0.502 (inactive) | 2.98 | 1.03 (inactive) | 0.235 | 0.993 | 1.12 | 0.0499
5 | CC(C)(C)OC(=O)CC[C@@]1(C(=O)NCC(O)CO)N=C(c2ccc(OCCCO)cc2)O[C@@H]1c1ccccc1CN=[N+]=[N-] (stereo not given in full) | 0.316 | 1.86 | -0.0249 | 0.426 | 1.49 | 1.01 | 1.48 | 3.3 (inactive) | 0.544 | -0.0994 | 0.782 | -0.614 (inactive) | 0.0076 (inactive) | -0.753 (inactive) | 2.89 | 0.188 (inactive) | -0.0691 | 0.153 | 0.558 | -0.0229
6 | CN(C)c1ccc(C(O)C2C=CC3C(=O)NC(=O)C3N2Nc2ccccn2)cc1 (stereo not given) | -0.142 | 1.55 | -0.0982 | 0.68 | 1.5 | 1.15 | 1.41 | 2.15 (inactive) | 0.995 | -0.134 | 0.757 | -0.0671 (inactive) | 0.716 (inactive) | 0.504 (inactive) | 1.31 | -1.26 (inactive) | -0.118 | 0.438 | 1 | 0.107
7 | CC(C)[Si]1(C(C)C)OCc2cc(C3CC3)nc(-c3ccc(Oc4ccccc4)cc3)c21 | -0.0872 | -0.502 | -0.207 | -0.18 | -0.393 | -0.65 | -0.791 | -0.343 (inactive) | -0.15 | -0.469 | -0.834 | 1.95 (inactive) | 1.12 (inactive) | 2.1 (inactive) | -0.229 | -0.26 (inactive) | -0.13 | -0.27 | -0.488 | -0.062
8 | COCCOC(=O)N1C(=O)[C@@]2(c3cc(C#CCNC(N)=O)ccc31)[C@H](C(N)=O)[C@H]1C(=O)O[C@H](c3ccccc3)[C@H](c3ccccc3)N1[C@@H]2c1ccccc1OCCO | -0.0102 | 0.176 | -0.0381 | 0.43 | 1.23 | 0.667 | 0.46 | 1.94 (inactive) | 0.931 | 0.107 | 1.47 | 1 (inactive) | 0.346 (inactive) | 1.91 (inactive) | 2.07 | -0.658 (inactive) | 0.0389 | 0.506 | 1.08 | -0.071
9 | COc1ccc([Si](C)(C)[C@@H]2[C@@H](CCO)O[C@]3(C(=O)N(Cc4ccccc4)c4ccc(NC(=O)[C@H](C)O)cc43)[C@H]2C)cc1 | -0.441 | 0.383 | -0.0505 | 0.8 | 1.23 | 1.13 | 1.13 | -3.84 (inactive) | 0.559 | 0.162 | 1.54 | 2.85 (inactive) | 0.386 (inactive) | 7.41 (inactive) | 2 | 0.655 (inactive) | -0.0766 | 1.25 | 1.05 | -0.067
10 | Cc1ccc(C(C)CC(O)C2C=CC3C(=O)N(c4ccccc4)C(=O)C3N2Nc2ccccc2)o1 (stereo not given) | -0.172 | -0.314 | -0.087 | 0.504 | 1.65 | 1.18 | 1.21 | -0.0963 (inactive) | 1.51 | 0.113 | 1.53 | 0.568 (inactive) | -0.132 (inactive) | 0.144 (inactive) | 3.09 | -0.866 (inactive) | 0.326 | -0.0381 | 1.04 | 0.216
11 | C=CCN1Cc2ccccc2[C@@H]2OC(c3ccc(OCCCO)cc3)=N[C@]2(CC=C)C1=O | 1.41 | 0.629 | 0.32 | 0.0911 | 0.848 | 0.955 | 1.06 | -0.479 (inactive) | 2.47 | -0.159 | 1.57 | -0.98 (inactive) | -2.8 (inactive) | -0.926 (inactive) | 3.15 | 0.924 (inactive) | 0.188 | 1.84 | 1.03 | 0.434
